This passage reports growth inhibition results from PubChem BioAssay (NCI).

The panel holds about 79,000 compounds, 15% with a hit somewhere; the sample as a whole holds those more often. Calls of active or inactive are those of the source. Rule as the data show it: active = growth inhibition above about 70%; inactive = the rest.

This experiment in a line: NCI Yeast Anticancer Drug Screen. Data for the bub3 strain (AID 167). To be noted: S. cerevisiae bub3 mutant strain, at 50.0 µM, hits give high values. The gist of the method:
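Yeast carrying a defined mutation is treated with each compound, and growth is compared with that of vehicle-exposed cells to give inhibition.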
In the case of `CCc1cccc(C(C)CC)c1N=C(NC(=O)c1ccccc1C(=O)NC(=Nc1c(CC)cccc1C(C)CC)SC)SC` (stereo not drawn), the growth inhibition was 15.1% (inactive).
With `Cc1cccc(-c2nnc3s/c(=C\c4ccc(N(C)C)cc4)c(=O)n23)c1` the figure was 13.5% (inactive); with `CN(C)CC(C(N)=O)C(N)=O`, -10.5% (inactive).
The value for `CC1=Nc2ccccc2NC(C)(C)C1` was 15.2% (inactive); that for `CCOC(=O)Cc1nc2ccccc2[nH]c1=O` was -6.35% (inactive).
With `CCCCCOc1ccc2ccccc2c1` the figure was 10.2% (inactive); with `CCOC(=O)Cc1nnc2n(-c3ccccc3)c(=O)c3ccccc3n12`, -21.9% (inactive); with `COc1cc(C(OC(C)=O)OC(C)=O)c(Cl)c(Cl)c1OC(C)=O`, 12.2% (inactive).
Take `CCCCCCCCCCCCOc1ccc(Br)cc1`: the growth inhibition was -13.4% (inactive).
The value for `Nc1nn(CC(O)CO)c(=O)s1` (stereo not drawn) was 8.1% (inactive); that for `O=C1NC(=S)S/C1=C/C=C/c1ccccc1[N+](=O)[O-]` was 42.5% (inactive).
The value for `COc1ccc(/C=C/C(=O)c2c(-c3ccccc3)nn(C)c(=O)c2N2CCCCC2)cc1` was 7.05% (inactive).
`O=C(C[n+]1ccccc1)c1ccccc1`: the growth inhibition was 9.45% (inactive).
In the case of `O=C(CN1CCN(Cc2ccccc2)CC1)N1CCCn2c1nc1ccccc1c2=O`, the growth inhibition is 11.9% (inactive).
With `Clc1c2c(nc3ccccc13)CCCC2` the figure was 7.65% (inactive); with `CC[n+]1ccc(-c2ccccc2)o1`, 28.4% (inactive); with `O=c1cc(CO)oc2c3c(cc(O)c12)OCC(COC1OC(CO)C(O)C(O)C1O)=CC3` (stereo not drawn), -0.55% (inactive).
Regarding `O=C1C2(CCCC13OC3c1ccccc1)OC2c1ccccc1` (stereo not drawn), the growth inhibition is 23.3% (inactive).
